PTAP-TSG101 blk: inhibitors of HIV-1 PTAP binding to human TSG101, validation. 44,000 tested, under 10 active. Fluorescence polarization, FITC-PTAP peptide/Tsg101, 20 min. Potency, µM (doses to about 115 µM), hits mostly inhibitors; further: potency means the concentration at half of the fitted maximal effect; 0% is about no effect
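Compounds pinned into 10 uM Tsg101 binding domain, then 50 nM FITC-PTAP peptide added in pH 7.5 HEPES buffer; FP read after 20 min, room temperature. Total S+P intensity flags fluorescent compounds; active cut-off <25 µM, efficacy <60%.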
B2AR arrestin ag: ADRB2 beta-arrestin recruitment; P07550; HTLA Tango cells, beta-arrestin recruitment, luciferase luminescence, 18 h; Potency, µM (highest dose often 46.1 µM), actives largely listed as activators; 44,000 tested, under 10 active;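 further: potency means the concentration at half of the fitted maximal effect; 0% = DMSO and full agonism = EC100 isoproterenol or metaproterenol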
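Ligand-induced beta-arrestin recruitment to recombinant beta2-AR is measured via a tTA-driven luciferase reporter in Tango cells after 18 hr compound exposure at 37 degrees C. Concentrations span up to 46 microM.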
GPR32 ag: activates human resolvin D1 receptor GPR32; O75388; CHO-K1 GPR32 beta-arrestin PathHunter luminescence, 90 min; zero percent set by DMSO-only wells; activation, % at 76.9 µM; hit rate 2.5% among 48,000; AID 1346428;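 active means activation of at least 60% and not above a set upper limit, about 1 call in 100 departs from these limits; inconclusive means activation of 40% to 60%, or above that upper limit; inactive means activation under 40%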; further: 0% is about no effect
Target sequence (O75388 whole entry, looked up): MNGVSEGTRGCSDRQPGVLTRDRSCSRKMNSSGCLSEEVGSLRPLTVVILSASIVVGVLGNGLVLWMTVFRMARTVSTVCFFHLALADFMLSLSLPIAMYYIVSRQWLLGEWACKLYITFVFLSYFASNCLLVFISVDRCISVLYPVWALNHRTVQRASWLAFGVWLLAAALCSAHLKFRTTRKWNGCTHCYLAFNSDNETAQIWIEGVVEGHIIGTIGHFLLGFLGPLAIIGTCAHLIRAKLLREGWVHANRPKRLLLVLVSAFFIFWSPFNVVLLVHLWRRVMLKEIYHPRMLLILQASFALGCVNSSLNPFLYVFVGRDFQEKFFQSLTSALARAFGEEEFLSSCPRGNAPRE
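Agonism was scored by beta-Gal fragment complementation (chemiluminescent read, 1 h detection at ambient temperature) reporting beta-arrestin binding to GPR32 in engineered CHO-K1 cells. Compound treatment lasted 90 min at 37 C, normalized to a DMSO basal control.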
GALC G270D act: enhancers of human galactocerebrosidase G270D mutant activity in cells. P54803. 145M-Twi-hGALC-G270D cells, HMU-beta-Gal fluorescence, 48 h. Potency, µM (highest dose often 57.5 µM), actives largely listed as activators. hit rate 0.1% among 45,000; further: potency means the concentration at half of the fitted maximal effect; 0% is about no effect; nearly all actives have a fitted effect of over 65% in size
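qHTS, 1536-well; 145M-Twi-hGALC-G270D cells (WT line also made) in DMEM/F12 + 10% FBS; compound incubation on live cells; HMU-β-gal 0.1 mM final, pH 5.2, NaTC; carbonate stop; fluorescence increase = enhanced residual activity.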
An asterisk follows results filed as active; i = inactive; u = inconclusive; x = no result shown. Most compounds without a hit are left out; they make up all but 2.9% or so of the library. Unless noted, the call rests on the fitted dose curve; in most records, active means well fitted curve in the direction sought with a large enough effect; inconclusive means small, poorly fitted or top-dose-only effect, or another doubt; inactive means no such curve, though single readings can be large; an effect the other way counts as inactive or inconclusive.

SMILES | PTAP-TSG101 blk | B2AR arrestin ag | GPR32 ag | GALC G270D act
COc1ccc2c(c1)c(CC(=O)OC/C=C(\C)CC/C=C(\C)CCC=C(C)C)c(C)n2C(=O)c1ccc(Cl)cc1 | x | x | 12 | i
CCn1nnc2cc(C(=O)Nc3ccc(C)c(Cl)c3)ccc21 | i | i | 5 | i
CCc1ccc(C2=C(C)C(N3CCC(C(=O)NCc4ccccc4)CC3)=NS2(=O)=O)cc1 | i | i | 65* | i
CCn1c(CN2CCC(C)CC2)nc2cc(NC(=O)COc3ccc(Cl)c(C)c3)ccc21 | i | i | 27 | i
COc1ccc(NS(=O)(=O)c2ccc3[nH]c4c(c3c2)CCCCCC4)cc1 | i | i | 74* | i
CCCCN(CC)C(=O)c1cc2c(=O)n3cccc(C)c3nc2s1 | i | i | u | 25µM*
C=CCc1ccccc1OCCSc1nc(-c2ccc(C(C)(C)C)cc2)nc2cc(=O)[nH]n12 | i | i | -2 | x
CC(=O)c1ccc(NC(=O)CC2Oc3ccc(C)cc3NC2=O)cc1 (centres undefined) | i | i | 65* | i
COc1ccc(Nc2nc3ccccc3nc2NS(=O)(=O)c2ccc(C)cc2)c(OC)c1 | i | i | -9 | i
Cc1ccc(NC(=O)CC2Sc3ccccc3NC2=O)c(Br)c1 (centres undefined) | i | i | 11 | i
C#C[C@]1(OC(C)=O)CC[C@H]2[C@@H]3CCC4=C/C(=N/O)CC[C@@H]4[C@H]3CC[C@@]21CC | x | x | 31 | i
COc1ccc(NC(=O)CN(C)S(=O)(=O)c2ccc3[nH]c4c(c3c2)CCCC4)cc1Cl | i | i | 91* | i
CC(=O)N1CCc2cc(S(=O)(=O)NC(Cc3ccccc3)C(=O)Nc3ccc(Cl)cc3)ccc21 (centres undefined) | i | i | 96* | i
Cc1cc(N2CCN(C)CC2)nc2ccc(NC(=O)Nc3cccc(Cl)c3)cc12 | i | i | 93* | i
O=C(Nc1c2c(nn1-c1ccc(Cl)cc1)CS(=O)(=O)C2)c1ccccc1F | i | i | -5 | i
O=C(Nc1cccc(-c2cn3cccnc3n2)c1)c1cc(Br)ccc1Cl | i | i | 83* | i
Cc1ccc2c(CNCCc3ccccc3)c(C(=O)O)n(Cc3ccccc3C)c2c1 | i | i | 66* | i
COc1ccc(NC(=O)C2CCN(c3ccc(Sc4ccc(C)cc4)nn3)CC2)cc1 | i | i | 64* | i
CCCCN1CC(c2nc3ccccc3n2CCCCOc2c(C)cccc2C)CC1=O (centres undefined) | i | i | 72* | i
O=C1NC(=O)/C(=C/c2ccc(-c3ccc(F)cc3O)o2)S1 | x | x | 62* | x
CCN(CC)CCN | x | x | -9 | i
Cc1cc(Br)ccc1NC(=O)c1coc(=O)c2ccccc12 | i | i | 72* | i
Cc1ccc(Cl)cc1-n1ncc2c(N3CCC(C)CC3)ncnc21 | i | i | 62* | i
COc1ccc(-n2c(SCC(=O)N3CCc4ccccc43)nc3c([nH]c4ccccc43)c2=O)cc1 | i | i | 110* | i
O=C(NCc1cccc(Cl)c1)C1CCN(c2nn3cc(-c4ccc(F)cc4)nc3s2)CC1 | i | i | 62* | i
SMILES | PTAP-TSG101 blk | B2AR arrestin ag | GPR32 ag | GALC G270D act
OCC1O[C@H]([S-])[C@H](O)[C@@H](O)[C@@H]1O.[Au+] (some centres undefined) | x | x | 2 | x
O=C(CS(=O)(=O)c1cccc2nsnc12)N1CCN(c2cccc(C(F)(F)F)c2)CC1 | i | i | 88* | i
Cc1ccc(NS(=O)(=O)c2ccc3nc(-c4ccccc4)[nH]c3c2)c(Br)c1 | i | i | u | i
COC(=O)c1ccccc1NC(=O)c1nc(-c2ccc(C)cc2)n2c1CCCCC2 | i | i | 9 | i
Cc1cc(N2CCN(C)CC2)nc2ccc(NC(=O)Nc3ccccc3)cc12 | i | i | u | i
CCN(CC)CC(=O)Nc1c(C)cccc1C(=O)OC | x | x | -12 | i
CCN(CC)CCOc1ccc(Cc2ccccc2)cc1 | x | x | 7 | i
Cc1cc2c(n1-c1ccc(C(=O)NCc3ccccc3Cl)cc1)CCCC2 | i | u | -14 | i
